From PubChem BioAssay AID2315 (National Center for Advancing Translational Sciences (NCATS), 2010) come the findings set out here.

Among all 290,000 compounds or so, about 27,000 (9.3%) were called active. What follows is part of a selection rich in actives, with near analogues and random picks from the rest. Values without a mark were called inactive. No stated cut-off is given here; in the data, active means inhibition mostly above about 28% (no sharp cut-off); inactive means mostly below about 43%.

The nature of this assay: A qHTS for Small Molecule Inhibitors of Shiga Toxin. Further: 0% is about no effect. The following applies: Vero cells, Shiga toxin protein synthesis inhibition reporter; at 38.7 µM, stronger effect = higher value. (In general: qHTS replaces the single test concentration by a dilution series.)
A word on the inhibition: it is the change of the read-out against control, counted positive when it falls. For the compound `O=C1CCC/C(=N\NC(=O)NC2CCCCC2)C1`, the inhibition is -0.774%.

In the case of `Cc1nn(Cc2ccccc2)c(Cl)c1C(=O)OC1CCOC1=O` (centres undefined), the inhibition was -17.1%.

In the case of `Cc1cc(/C=N/NC(=O)c2cccnc2)c(C)n1CC(C)C`, the inhibition was 80.1% (active).

On to `COc1ccc2c(c1OC)C(=O)c1ccccc1C2=O`, for which the inhibition is 16.6%.

Consider `CC(C)(C)C1C/C(=C/c2ccco2)C(=O)/C(=C/c2ccco2)C1` (centres undefined), for which the inhibition was 46.5% (active).

As to `CC(NC(=O)c1cccc2ccccc12)c1ccc2c(c1)CCCC2` (centres undefined), the inhibition is -3.09%.

On to `CCn1c(SCC(=O)NC2=NCCS2)nnc1C(C)NC(=O)c1ccccc1F` (centres undefined), for which the inhibition was -15.6%.

`CCOc1ccccc1N1CCN(C(=O)c2ccc3[nH]c(C)c(C)c3c2)CC1`: the inhibition was -2.3%.

Take `Cc1c(C(=O)N2CC(C)OC(C)C2)sc2nc(-c3ccccc3)cn12` (centres undefined): the inhibition is 64.7% (active).

For the compound `CCOc1ccc2[nH]c(C(=O)N/N=C/c3cccc(OC)c3OC)cc2c1`, the inhibition was 14%.

Regarding `Cn1c(N2CCOCC2)c(C=O)c2ccccc21`, the inhibition was -1.16%.

For the compound `COc1cc(Nc2nc3ccc(Cl)cc3n3cnnc23)cc(OC)c1OC`, the inhibition was -9.44%.

Take `C/C(=N/NC(=O)c1ccc(Br)o1)c1ccc(C)o1`: the inhibition was 91.6% (active).

In the case of `COC(=O)CN1C(=O)[C@H]2[C@@H](C3CC3)N3C(=O)CN(Cc4ccc(-c5ccccc5)cc4)C(=O)[C@@]3(Cc3ccccc3)[C@H]2C1=O`, the inhibition is 9.74%.

On to `O=c1oc2cc(O)ccc2cc1-c1ccc(F)cc1`, for which the inhibition is 70% (active).

For `CCOC(=O)C1CCN(C(=O)COc2cc(C)c(Br)c(C)c2)CC1`, the inhibition was 2.84%.

For the compound `Cc1ccc(SCC(=O)c2sc(-c3ccccc3)nc2C)cc1`, the inhibition is -2.76%.

For `CC(=O)NCC(=O)N1CCC(n2nccc2NC(=O)CCCc2ccccc2)CC1`, the inhibition was 30.2%.

For the compound `O=C1c2ccccc2NC(c2ccc(-c3cccc(Cl)c3)o2)N1O` (centres undefined), the inhibition is 58.1% (active).

Regarding `O=C(Nc1nc(-c2ccc3c(c2)OCO3)cs1)c1ccncc1`, the inhibition is 42.9%.

`O=C(O)c1cccc(N2C(=O)Nc3ccccc3N2O)c1`: the inhibition is 11.8%.

For the compound `CCn1c2ccccc2c2cc(NC(=O)CNC)ccc21`, the inhibition was -4.7%.

Consider `CCOC(=O)/C(C#N)=C/c1ccc(OCC(=O)Nc2ccccc2)c(OC)c1`, for which the inhibition is 70.9% (active).

For the compound `COc1ccc(OCC(O)CN(C)C(=O)C(C)Oc2ccccc2)cc1` (centres undefined), the inhibition is -1.44%.

As to `CCCCCc1ccc(-c2ccc(C(=O)O)cc2)nc1`, the inhibition is 71.9% (active).

As to `COC(=O)c1c(NC(=O)c2ccc(S(=O)(=O)N3CCOCC3)cc2)sc2c1CCN(C(C)C)C2`, the inhibition is -17.4%.

For `COC(=O)c1ccccc1NC(=O)C1(S(=O)(=O)c2ccc(Cl)cc2)CC1`, the inhibition is -19.5%.

Take `Cc1ccc(SCc2c(C(=O)N/N=C/C3CC=CCC3)nnn2-c2nonc2N)cc1` (centres undefined): the inhibition is -9.77%.

Take `Cc1n[nH]c(C)c1S(=O)(=O)N1CCCC(C(=O)Nc2ccc(Br)cc2)C1` (centres undefined): the inhibition was 3.93%.

Turning to `CCC(=O)Oc1cccc(C(=O)Nc2ccc(-c3nnc(-c4ccco4)o3)cc2)c1`, the inhibition was 90.4% (active).

Regarding `Cc1ccc(SCc2c(C(=O)N/N=C/c3cccnc3)nnn2-c2nonc2N)cc1`, the inhibition was -5.04%.

`O=C(C(=O)N1CCc2ccccc2C1)N1CCc2ccccc2C1`: the inhibition was 8.23%.

Take `CCOC(=O)CSc1nc2ccc(C)cc2[nH]1`: the inhibition is 46.5%.

Turning to `COC(=O)[C@H](Cc1ccccc1)NC(=O)N1CC(C)OC(C)C1` (some centres undefined), the inhibition was -8.27%.

With `COC(=O)CCNc1ccc2c(c1)OCCO2`, the inhibition was 155% (active).

`CN(C)c1ccc(N/C=C/C(=O)C(F)(F)F)cc1`: the inhibition is 71.1%.

With `Cc1cccc(N(C(=O)c2csnn2)C(C(=O)NCc2ccccc2)c2ccncc2)c1` (centres undefined), the inhibition was -9.04%.

As for `CC(=O)c1cccc(NC(=O)CN2C(=O)c3cccnc3Oc3ccc(Cl)cc32)c1`, the inhibition is 1.59%.

Consider `COc1ccccc1/C=C/C(=O)NC(=S)N1CCOCC1`, for which the inhibition is 106% (active).

With `O=C(NCCc1ccc(Cl)cc1)C1CCCN1C(=O)NCc1ccccc1` (centres undefined), the inhibition is 2.06%.

For `COc1ccc(CNS(=O)(=O)c2ccc(NC(=O)N3CCCCC3)cc2)cc1`, the inhibition is 1.93%.

In the case of `O=C(NC1CCCC1)c1ccc(Br)s1`, the inhibition is 30.7%.

`O=C(CN1C(=O)/C(=C\c2ccccc2F)SC1=S)Nc1nc2ccccc2s1`: the inhibition is 51.7% (active).

With `Cc1ccc(N2CC(C(=O)NCCS(=O)(=O)N3CCN(c4ccccc4)CC3)CC2=O)cc1` (centres undefined), the inhibition is 4.33%.

As for `CCCn1nc(NC(=O)C(C)C)c2cc3cc(OC)ccc3nc21`, the inhibition was 40.5%.

`CC(CCc1ccccc1)NC(=O)c1cnc(Cl)c(Cl)c1` (centres undefined): the inhibition was 3.47%.

As for `COc1ccc(S(=O)(=O)N2CCC(C(=O)NCCC(=O)NCc3cccc(OC)c3)CC2)cc1`, the inhibition was -13%.

On to `S=C(Nc1ccc(Cl)cc1Cl)N1CCCC1`, for which the inhibition was 88.2% (active).

`Cn1cccc1C(=O)N1CCc2ccccc2C1`: the inhibition is 36.9%.

With `Cc1cccc(NC(=S)Nc2ccc(Br)cc2)c1`, the inhibition is 36.6%.

Turning to `CCC(C)[C@H](NC(=O)N1c2ccccc2NC(=O)[C@@H]1C(C)C)C(=O)N[C@@H](Cc1ccccc1)C(=O)O` (some centres undefined), the inhibition was -1.75%.

Consider `COC(=O)c1cc(CNC(=O)CC(C)c2ccccc2)ccc1OC` (centres undefined), for which the inhibition is -4.17%.

`O=C(c1cc(-c2ccc(F)cc2)on1)N1CCN(c2ccc(F)cc2)CC1`: the inhibition is -1.74%.

Turning to `COc1cc2ccccc2cc1C(=O)Nc1ccc(N2CCOCC2)cc1`, the inhibition was 18.7%.

In the case of `Cc1cc(=O)n2[nH]c(-c3cccc(Cl)c3)cc2n1`, the inhibition was 39.8%.

On to `CC(C)(C)c1ccc(Cn2nnc3c(=O)[nH]c(C4CCCN(C(=O)c5ccco5)C4)nc32)cc1` (centres undefined), for which the inhibition is 2.02%.

As to `Cc1ccc(NC(=S)NCc2ccccc2Cl)c(C)c1`, the inhibition is -19.8%.

As for `Cc1ccc(S(=O)(=O)N2CC(C)N(S(C)(=O)=O)C2)cc1` (centres undefined), the inhibition was -4.24%.

Turning to `CCCC(=O)Nc1ccc(C(=O)N/N=C/c2ccc[nH]2)cc1`, the inhibition was 13%.
